Test [1] concerns the target Cytochrome P450 2D6 (Homo sapiens) (UniProt P10635). The test can be described thus: qHTS Assay for Inhibitors and Substrates of Cytochrome P450 2D6 (AID 891). Note: potency is the fitted concentration of half-maximal effect; nearly all actives have a fitted effect of over 60% in size. In short, it runs like this: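 Human CYP2D6 (5 nM) with 30 uM Luciferin-ME EGE (at Km) in 100 mM KPO4, compound preincubated 10 min, then NADPH regeneration system for 60 min at room temperature. Luciferin read by luminescence; normalized to 1.43 uM quinidine.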
For orientation: Quantitative high-throughput screening tests each substance at several concentrations.

For test [2], the system named is 7G8. The test can be described thus: qHTS profiling for inhibitors of Plasmodium falciparum proliferation (AID 504749). Note: nearly all actives have a fitted effect of over 60% in size. Note: potency is the fitted concentration of half-maximal effect. The conditions noted are these: P. falciparum in erythrocytes, SYBR Green DNA, 72 h; series mostly up to 12.8 µM. In short, it runs like this:
(§1)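 P. falciparum-infected erythrocytes (0.3% parasitemia, 2.5% hematocrit final) were exposed to compounds for 72 h at 37 C in 5% CO2, then lysed with SYBR Green buffer overnight at room temperature; parasite DNA fluorescence was normalized to artemisinin and DMSO controls.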

In test [3] the test system is CP194. The description is as above. The conditions noted are these: P. falciparum in erythrocytes, SYBR Green DNA, 72 h; series mostly up to 12.8 µM. In short, it runs like this:
as §1

The subject of test [4] is CP203. The test is described as above. The conditions noted are these: P. falciparum in erythrocytes, SYBR Green DNA, 72 h; series mostly up to 12.8 µM. In short, it runs like this:
as §1

The test system of test [5] is CP215. The description is as above. Particulars: P. falciparum in erythrocytes, SYBR Green DNA, 72 h; series mostly up to 12.8 µM. A digest of the protocol: as §1
The test system of test [6] is CP335. The description is as above. The conditions noted are these: P. falciparum in erythrocytes, SYBR Green DNA, 72 h; series mostly up to 12.8 µM. A digest of the protocol: as §1
The subject of test [7] is DIV17. The description is as above. The conditions noted are these: P. falciparum in erythrocytes, SYBR Green DNA, 72 h; series mostly up to 12.8 µM. A digest of the protocol: as §1
The subject of test [8] is GB4. The description is as above. Particulars: P. falciparum in erythrocytes, SYBR Green DNA, 72 h; series mostly up to 12.8 µM. A digest of the protocol: as §1
The subject of test [9] is P94_40. Described as above. The conditions noted are these: P. falciparum in erythrocytes, SYBR Green DNA, 72 h; series mostly up to 12.8 µM. A digest of the protocol: as §1
Test [10] relates to PC26. The description is as above. The conditions noted are these: P. falciparum in erythrocytes, SYBR Green DNA, 72 h; series mostly up to 12.8 µM. In short, it runs like this: as §1
Test [11] deals with TAB109. The test is described as above. The conditions noted are these: P. falciparum in erythrocytes, SYBR Green DNA, 72 h; series mostly up to 12.8 µM. In short, it runs like this: as §1
The nature of test [12]: S16 Schwann cell PMP22 intronic element firefly luciferase assay (AID 624032).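 Note: plate controls were DMSO for no effect and PTC124 positive control mean for full effect; nearly all actives have a fitted effect of over 30% in size.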 A digest of the protocol:
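Rat S16 Schwann cells stably carrying a PMP22 intronic element-driven Fluc reporter were seeded overnight, then exposed to compounds for 24 h at 37 °C. Luminescence was normalized to PTC124 (positive control) and DMSO (0% activity).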

The subject of test [13] is CP265. The experiment in a line: qHTS profiling for inhibitors of Plasmodium falciparum proliferation (AID 504749). Note: nearly all actives have a fitted effect of over 60% in size. Note: potency is the fitted concentration of half-maximal effect. The conditions noted are these: P. falciparum in erythrocytes, SYBR Green DNA, 72 h; series mostly up to 12.8 µM. A digest of the protocol: as §1
Test [14] has as its system CP268. The test is described as above. The conditions noted are these: P. falciparum in erythrocytes, SYBR Green DNA, 72 h; series mostly up to 12.8 µM. In short, it runs like this: as §1
Test [15] has as its system DFO2036. Described as above. Particulars: P. falciparum in erythrocytes, SYBR Green DNA, 72 h; series mostly up to 12.8 µM. A digest of the protocol:
as §1

A short description of test [16]: qHTS Assay for Identification of Small Molecule Agonists for Hypoxia Response Element Signaling Pathway (AID 914; active = well fitted activation curve with a large enough effect in the signal ratio, with a control signal flat, not every such curve was filed as active; the % refers to the signal ratio; note: % of control where 0% means no effect). The conditions noted are these: ME-180 (cervical carcinoma) HRE-bla reporter, beta-lactamase ratio, CoCl2, 17 h; activation: active compounds read high. A digest of the protocol:
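In Opti-MEM containing 0.5% dialyzed FBS and 10 mM HEPES, ME-180 HRE-bla cells received a compound titration and EC50 CoCl2. They were incubated 17 hours, then CCF4-loaded 2.5 hours at room temperature before ratio reading.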

The target of test [17] is Cytochrome P450 1A2 (Homo sapiens) (UniProt P05177). The test can be described thus: p450-cyp1a2 (AID 410; calls by dose curve; note: potency is the fitted concentration of half-maximal effect). A digest of the protocol:
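Human CYP1A2 (20nM) demethylated Luciferin-ME at its Km (100uM) in 100mM KPO4. After 10 min compound preincubation, NADPH regeneration ran the reaction 60 min at room temperature. Luciferin was read by luminescence, normalized to 57 uM furafylline.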

Test [18] deals with Cytochrome P450 2C9 (Homo sapiens) (UniProt P11712). The experiment in a line: qHTS Assay for Inhibitors and Substrates of Cytochrome P450 2C9 (AID 883). Note: potency is the fitted concentration of half-maximal effect; nearly all actives have a fitted effect of over 60% in size. A digest of the protocol:
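A luminogenic readout tracked human CYP2C9 (10nM) converting deoxyluciferin (100uM, at KM) in 25mM KPO4 during 60 min at 37C with regenerated NADPH. Values normalized to 57uM sulphaphenazole as complete inhibition.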

Test [19] concerns the target Cytochrome P450 3A4 (Homo sapiens) (UniProt P08684). The test can be described thus: qHTS Assay for Activators of Cytochrome P450 3A4 (AID 885). Note: nearly all actives have a fitted effect of over 65% in size. A digest of the protocol: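 Human CYP3A4 (20 nM) with Luciferin-PPXE at 25 uM (its KM) in 200 mM KPO4; 10 min compound preincubation, then NADPH regeneration and 60 min reaction at RT. Luciferin read by luminescence; normalized to 57 uM ketoconazole full inhibition.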

The target in test [20] is Cytochrome P450 2C19 (Homo sapiens) (UniProt P33261). The experiment in a line: qHTS Assay for Inhibitors and Substrates of Cytochrome P450 2C19 (AID 899). Note: nearly all actives have a fitted effect of over 60% in size. Note: potency is the fitted concentration of half-maximal effect. A digest of the protocol:
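NADPH-dependent conversion of Luciferin-H EGE (10uM, at KM) by 5nM enzyme in 50mM KPO4, 60 min at 37C following 10 min compound preincubation. Stopped with luciferin detection buffer; luminescence read after 20 min.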

Values without a mark were called inactive. Inconclusive results are not listed. Activity calls are given as the source filed them. Unless noted, calls come from the whole dose curve; as a rule, active = well fitted curve in the direction sought with a large enough effect; inconclusive = small, poorly fitted or top-dose-only effect, or another doubt; inactive = no such curve, though single readings can be large; an effect the other way counts as inactive or inconclusive.

Chain of Cytochrome P450 1A2 (Homo sapiens) (P05177 whole entry, looked up): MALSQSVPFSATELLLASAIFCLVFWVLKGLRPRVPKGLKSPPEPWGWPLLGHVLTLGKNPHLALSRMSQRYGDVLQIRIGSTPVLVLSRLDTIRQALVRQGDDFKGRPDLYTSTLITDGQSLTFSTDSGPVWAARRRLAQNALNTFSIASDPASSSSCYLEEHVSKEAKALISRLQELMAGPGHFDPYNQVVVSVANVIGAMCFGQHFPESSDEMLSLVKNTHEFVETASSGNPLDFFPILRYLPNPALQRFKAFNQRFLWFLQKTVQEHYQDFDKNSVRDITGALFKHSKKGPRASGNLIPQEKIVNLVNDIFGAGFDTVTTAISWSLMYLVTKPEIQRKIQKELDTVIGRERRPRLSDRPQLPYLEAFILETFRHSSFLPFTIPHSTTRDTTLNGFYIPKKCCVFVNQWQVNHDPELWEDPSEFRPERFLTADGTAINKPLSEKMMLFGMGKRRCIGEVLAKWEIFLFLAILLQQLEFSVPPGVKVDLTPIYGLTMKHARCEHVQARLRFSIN
Chain of Cytochrome P450 2C19 (Homo sapiens) (P33261 whole entry, looked up): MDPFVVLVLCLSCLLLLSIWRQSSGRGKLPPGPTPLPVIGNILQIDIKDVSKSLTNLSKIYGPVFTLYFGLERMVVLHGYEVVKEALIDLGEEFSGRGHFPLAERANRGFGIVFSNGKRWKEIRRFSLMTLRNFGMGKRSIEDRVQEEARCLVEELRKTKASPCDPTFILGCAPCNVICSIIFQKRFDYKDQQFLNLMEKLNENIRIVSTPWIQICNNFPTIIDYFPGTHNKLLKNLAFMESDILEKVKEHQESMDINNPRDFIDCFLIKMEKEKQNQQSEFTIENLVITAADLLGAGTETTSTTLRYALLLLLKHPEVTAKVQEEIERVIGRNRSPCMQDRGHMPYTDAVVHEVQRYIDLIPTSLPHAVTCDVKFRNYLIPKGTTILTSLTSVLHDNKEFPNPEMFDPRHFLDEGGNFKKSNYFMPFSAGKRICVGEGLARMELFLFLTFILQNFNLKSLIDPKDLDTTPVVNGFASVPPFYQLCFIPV
Chain of Cytochrome P450 2D6 (Homo sapiens) (P10635 whole entry, looked up): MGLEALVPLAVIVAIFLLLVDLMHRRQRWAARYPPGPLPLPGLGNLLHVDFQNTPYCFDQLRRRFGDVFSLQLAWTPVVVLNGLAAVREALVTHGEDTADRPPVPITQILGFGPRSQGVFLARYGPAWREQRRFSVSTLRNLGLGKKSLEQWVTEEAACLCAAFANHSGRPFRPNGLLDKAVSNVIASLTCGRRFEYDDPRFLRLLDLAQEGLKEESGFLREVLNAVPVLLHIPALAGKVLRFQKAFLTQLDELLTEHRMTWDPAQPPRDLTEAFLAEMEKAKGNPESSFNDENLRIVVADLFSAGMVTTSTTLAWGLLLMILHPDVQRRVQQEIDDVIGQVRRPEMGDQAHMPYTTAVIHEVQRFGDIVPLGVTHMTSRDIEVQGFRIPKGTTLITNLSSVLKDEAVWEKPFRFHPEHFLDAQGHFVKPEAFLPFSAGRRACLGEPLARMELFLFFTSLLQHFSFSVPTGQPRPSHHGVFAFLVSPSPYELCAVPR
Chain of Cytochrome P450 2C9 (Homo sapiens) (P11712 whole entry, looked up): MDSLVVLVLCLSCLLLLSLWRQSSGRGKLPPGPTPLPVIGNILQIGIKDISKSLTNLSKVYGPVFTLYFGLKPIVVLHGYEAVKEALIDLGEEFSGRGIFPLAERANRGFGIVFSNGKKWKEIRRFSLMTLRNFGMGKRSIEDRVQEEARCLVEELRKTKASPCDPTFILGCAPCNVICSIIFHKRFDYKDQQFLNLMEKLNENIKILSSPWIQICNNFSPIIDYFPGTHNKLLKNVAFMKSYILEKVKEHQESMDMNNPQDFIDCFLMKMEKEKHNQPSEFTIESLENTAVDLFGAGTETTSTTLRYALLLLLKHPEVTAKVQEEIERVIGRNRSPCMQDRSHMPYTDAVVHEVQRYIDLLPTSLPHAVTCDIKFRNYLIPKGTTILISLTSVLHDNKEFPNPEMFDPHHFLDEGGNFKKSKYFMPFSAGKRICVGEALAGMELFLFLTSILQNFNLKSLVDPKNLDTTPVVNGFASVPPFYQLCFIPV
Chain of Cytochrome P450 3A4 (Homo sapiens) (P08684 whole entry, looked up): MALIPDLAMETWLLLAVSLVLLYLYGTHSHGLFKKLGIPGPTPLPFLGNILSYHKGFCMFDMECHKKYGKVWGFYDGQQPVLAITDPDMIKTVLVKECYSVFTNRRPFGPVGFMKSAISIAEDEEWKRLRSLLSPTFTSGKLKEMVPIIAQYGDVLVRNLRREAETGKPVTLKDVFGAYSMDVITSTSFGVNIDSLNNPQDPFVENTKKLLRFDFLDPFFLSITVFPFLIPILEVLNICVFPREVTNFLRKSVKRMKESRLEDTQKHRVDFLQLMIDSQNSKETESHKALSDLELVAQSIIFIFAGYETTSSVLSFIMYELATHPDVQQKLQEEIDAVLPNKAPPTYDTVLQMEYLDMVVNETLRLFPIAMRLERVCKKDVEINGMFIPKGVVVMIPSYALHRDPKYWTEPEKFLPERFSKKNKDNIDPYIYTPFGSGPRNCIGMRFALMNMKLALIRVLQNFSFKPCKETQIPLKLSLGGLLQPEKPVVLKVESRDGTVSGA

For the compound `CC(C)(C)NC[C@@H](O)COc1ccccc1C1CCCC1`, the Potency in test [1] is 2.51 µM (active); in test [2], 0.708 µM (active); in test [3] it was 5.73 µM (active); in test [4], 3.22 µM (active); in [5], 4.55 µM (active); in [6] it was 3.61 µM (active). Further, the Potency is 3.22 µM (active) in [7]; 1.81 µM (active) in test [8]; 3.98 µM (active) in [9]; 6.42 µM (active) in test [10]; 3.16 µM (active) in test [11].
Turning to `CCN[C@@H]1CN(CCCOC)S(=O)(=O)c2sc(S(N)(=O)=O)cc21`, the Potency result in [12], in test [2], in test [3], in [4], in [5] and in [13] was “inactive” in each case. The Potency result in test [14], in test [6], in test [15], in test [7], in test [8] and in test [10] was “inactive” throughout. Also, the Potency entry in test [11] is “inactive”.
Regarding `CO[C@H]1[C@H](O[C@H]2O[C@@H](C)[C@@H](O[C@@H]3C[C@](C)(O)[C@H](O)[C@H](C)O3)[C@@H](N(C)C)[C@@H]2O)[C@@H](CC=O)C[C@@H](C)[C@@H](O[C@H]2CC[C@H](N(C)C)[C@H](C)O2)/C=C\C=C/C[C@@H](C)OC(=O)C[C@H]1O`, the Potency result in test [12], in test [13], in [15], in test [7] and in test [10] was “inactive” throughout. The Potency in [11] was 1.58 µM (active).
As to `CC[C@H]1NC(=O)c2cc(S(N)(=O)=O)c(Cl)cc2N1`, the activation in test [16] was 3.52%. Further, the Potency entry in test [2], in test [3], in test [4], in test [13], in test [14] and in test [6] was “inactive” each time. In addition, the Potency result in [15], in test [7], in [8], in test [9] and in [11] was “inactive” in each case.
Consider `CN[C@H]1[C@H](O)[C@@H](O[C@@H]2[C@H](O)[C@@H](O[C@H]3OC(CN)=CC[C@H]3N)[C@@H](N)C[C@H]2N)OC[C@@]1(C)O`, for which the Potency result in test [2], in test [3], in [4], in [5], in [13] and in [14] was “inactive” throughout. Besides, the Potency entry in [6], in test [7], in test [8], in [9], in test [10] and in test [11] was “inactive” throughout.
As to `O[C@@](CCN1CCCC1)(c1ccccc1)C1CCCCC1`, the Potency result in test [12], in [14], in [6] and in test [8] was “inactive” in each case. The values for the Potency in [2] and in test [7] were 4.47 µM (active) and 3.22 µM (active), respectively.
Regarding `Clc1ccc(CC[C@H](Cn2ccnc2)Sc2c(Cl)cccc2Cl)cc1`, the Potency was 3.98 µM (active) in [17]; 0.0126 µM (active) in [18]; 1.26 µM (active) in [1]; 0.0025 µM (active) in [20]; 0.891 µM (active) in test [2]; 6.42 µM (active) in [3]. For the same compound, the Potency in [4] is 6.42 µM (active); in [7] it was 4.05 µM (active); in test [8], 3.22 µM (active); in test [10], 4.55 µM (active). Also, the Potency entry in test [19] is “inactive”.
Consider `CN(C)CCO[C@@H](c1ccc(Cl)cc1)c1ccccn1`, for which the Potency entry in test [17] and in test [20] was “inactive” each time.
In the case of `C#C[C@@]1(O)CC[C@@H]2[C@@H]3CCC4=CC(=O)CC[C@@H]4[C@H]3CC[C@]21CC`, the Potency result in test [17] was “inactive”.
In the case of `CC(=O)O[C@H]1C[C@@]2(C)[C@H](C[C@@H](O)[C@H]3[C@@]4(C)CC[C@@H](O)[C@@H](C)[C@H]4CC[C@@]32C)C1=C(CCC=C(C)C)C(=O)O`, the Potency result in test [12], in test [3], in [4], in [5], in test [13] and in [14] was “inactive” throughout. In addition, the Potency entry in test [6], in test [15], in test [8], in [9], in test [10] and in test [11] was “inactive” in each case.
